Results taken from PubChem BioAssay (NCI).
About 79,000 compounds went through this panel and 15% of them were active in at least one assay; those are over-represented in the sample as a whole. No stated cut-off is given here; in the data, active means growth inhibition above about 70%; inactive means the rest.

Legend:
[1] = NCI Yeast Anticancer Drug Screen. Data for the rad50 strain (AID 155);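 further: 0% = growth of vehicle-only cultures of the same strain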; details: S. cerevisiae rad50 strain growth inhibition; at 50.0 µM; stronger effect = higher value
Outline: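 Vehicle-treated cultures provide the reference for the growth inhibition reported for compound-exposed, repair-deficient yeast.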

[2] = NCI Yeast Anticancer Drug Screen. Data for the mec2-1 strain (AID 157); details: S. cerevisiae mec2-1 strain, at 50.0 µM, stronger effect = higher value
Outline: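 Each compound was tested on mec2-1 yeast, a strain altered in DNA damage repair or cell cycle control. Growth inhibition is reported relative to vehicle.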

[3] = NCI Yeast Anticancer Drug Screen. Data for the sgs1 mgt1 strain (AID 161);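 further: 0% = growth of cultures given vehicle only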; details: S. cerevisiae sgs1 mgt1 strain, at 50.0 µM, stronger effect = higher value
Outline: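 Inhibition of yeast growth, normalised to vehicle-treated controls, is reported for a strain bearing genetic alterations in DNA damage repair.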

[4] = NCI Yeast Anticancer Drug Screen. Data for the cln2 rad14 strain (AID 165);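 further: 0% = growth equal to vehicle treated cultures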; details: S. cerevisiae cln2 rad14 strain, at 50.0 µM, stronger effect = higher value
Outline: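 Test compounds were added to cln2 rad14 yeast cultures; inhibition of growth was then determined by comparison with vehicle treatment.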

[5] = NCI Yeast Anticancer Drug Screen. Data for the bub3 strain (AID 167); details: S. cerevisiae bub3 mutant strain, at 50.0 µM, stronger effect = higher value
Outline: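 Mutant yeast screening strain plus compound; vehicle-treated cultures serve as the 0% inhibition reference.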

[6] = NCI Yeast Anticancer Drug Screen. Data for the mlh1 rad18 strain (AID 175); details: S. cerevisiae mlh1 rad18 strain growth inhibition; at 50.0 µM; stronger effect = higher value
Outline: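 Inhibition values reflect reduced growth of mutant yeast versus vehicle-treated controls following compound exposure; the mutations affect DNA damage repair.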

Measured: growth inhibition

Nn1cnc2nccnc2c1=O
inactive: [1] 1% | [2] 4.65% | [3] -10.7% | [4] -17.4% | [5] 2.4% | [6] -5.6%

COc1cccc2c(=O)oc(-c3ccc(C(C)(C)C)cc3)nc12
inactive: [1] 16.4% | [2] 8.8% | [3] 18.4% | [4] 1.3% | [5] 13.4% | [6] 30.9%

COC(=O)c1ccccc1C1CN=NC12Cc1cc(C)ccc1C2=O (stereo unspecified)
inactive: [1] -3.25% | [2] 14.2% | [3] -10.4% | [4] -34.4% | [5] -3.5% | [6] -14.8%

COSCCCC(C)=O
inactive: [1] 25.5% | [2] 4% | [3] -5.15% | [4] 13.8% | [5] 6.55% | [6] 13.8%

COc1c2occc2c(S(=O)(=O)O)c2ccc(=O)oc12
inactive: [1] -12.5% | [2] 4.05% | [3] 6.45% | [4] 3.75% | [5] -40.6% | [6] 2.7%

Cc1ccc(NC(=O)OC/C=C/c2ccccc2)cc1NC(=O)OC/C=C/c1ccccc1
inactive: [1] 17.9% | [2] 3.05% | [3] 9.05% | [4] 6.35% | [5] -8.35% | [6] 24.1%

C=C1N(C)c2ccccc2C1(C)C
inactive: [1] 22.7% | [2] 10.2% | [3] -12.2% | [4] 29.4% | [5] 6.2% | [6] 17.3%

COc1ccc2[nH]c(=O)oc(=O)c2c1
inactive: [1] 1% | [2] 1.25% | [3] -7.5% | [4] -33.9% | [5] -16.4% | [6] -2.8%

CC(O)(c1ccccc1)C1CC1 (stereo unspecified)
inactive: [1] -1.55% | [2] -29.2% | [3] -16.7% | [4] -0.65% | [5] -16.1% | [6] -4.05%

CCC(=O)C(CC)Cc1ccc(OC)c(OC)c1 (stereo unspecified)
inactive: [1] 1.4% | [2] -15.9% | [3] -11.8% | [4] -5.55% | [5] 6.55% | [6] 2.25%

O=C(OCc1ccccc1)N1CCCCC1
inactive: [1] 7.9% | [2] -2.65% | [3] 5.45% | [4] -13.2% | [5] 22.2% | [6] -1%

CC(C)CCC[C@@H](C)[C@H]1CC[C@H]2[C@@H]3CC[C@H]4C[C@H](N[C@@H]5CC[C@@]6(C)[C@@H](CC[C@@H]7[C@@H]6CC[C@]6(C)[C@@H]([C@H](C)CCCC(C)C)CC[C@@H]76)C5)CC[C@]4(C)[C@H]3CC[C@]12C
inactive: [1] 55.1% | [2] 19.2% | [3] 46.8% | [4] -2.8% | [5] 15.3% | [6] 36.7%

C(=C/c1ccccn1)/c1ccccc1
inactive: [1] 39.4% | [2] 15.1% | [3] 21.3% | [4] 16.5% | [5] 14.6% | [6] 11.1%

CCOC(=O)/C=C(\C)NC
inactive: [1] -27.5% | [2] -46.9% | [3] -30.9% | [4] -2.75% | [5] -47% | [6] 5.95%

CC1(C)CC(=O)C(CC2=C(N)CC(C)(C)CC2=O)=C(N)C1
inactive: [1] 1.8% | [2] 5.8% | [3] 9.9% | [4] -13.3% | [5] 10.6% | [6] 31.7%

Cc1c(C)c(Cl)c(C)c(C(Cl)(Cl)Cl)c1C
inactive: [1] 0.85% | [2] -1.3% | [3] 2.05% | [4] 12.2% | [5] -0.65% | [6] -6.25%

CC(=O)NCCCCN(CCCNC(C)=O)C(=O)CNS(=O)(=O)c1cccc2c(N(C)C)cccc12
inactive: [1] -11.2% | [2] -17.1% | [3] 16.2% | [4] 2% | [5] 17.6% | [6] -8.65%

CCOC(=O)c1c(C(=O)OC)nc2n1-c1ccccc1OC2
inactive: [1] -16.2% | [2] -36.1% | [3] -14.4% | [4] -17.8% | [5] -17.4% | [6] -0.7%

Cc1ccc(C(=O)OC[C@H]2CC[C@@H](n3cc(N(C)C4CCCCC4)c(=O)[nH]c3=O)O2)cc1
inactive: [1] 2.4% | [2] -32.2% | [3] 8.7% | [4] 14.5% | [5] -2.15% | [6] 31.8%

Clc1ccc(SCSc2ccc(Cl)cc2)cc1
inactive: [1] 16.8% | [2] -7.35% | [3] 6.5% | [4] -33.5% | [5] 6.45% | [6] -0.85%

Clc1ccc(C(=C(c2ccc(Cl)cc2)c2ccc(Cl)cc2)c2ccc(Cl)cc2)cc1
inactive: [1] -3.85% | [2] 5.4% | [3] 3.5% | [4] -3.35% | [5] 10.4% | [6] -1.45%

COc1ccc(C2(C=O)NC(=O)NC2=O)cc1 (stereo unspecified)
inactive: [1] -2.25% | [2] -22.9% | [3] -13.5% | [4] 36% | [5] -2.6% | [6] 9%

CCN(CC)CCCC(C)Nc1c2cc(OC)cc(C)c2nc2c(C)c(Cl)ccc12 (stereo unspecified)
inactive: [1] 21.6% | [2] 50.6% | [3] 13.8% | [4] 19.2% | [5] 4.35% | [6] 29.4%

CCOCCOC(=O)CCC1CCCCC1
inactive: [1] 29.8% | [2] 16.5% | [3] 9.1% | [4] 11.2% | [5] 19% | [6] 29.6%

O=C1c2ccccc2C(=O)c2c(Nc3ccc4c5c(cccc35)C(=O)c3ccccc3-4)cccc21
inactive: [1] 23.1% | [2] 6.25% | [3] -14.2% | [4] -31.7% | [5] -8.4% | [6] 13.2%

Cc1cc(Cc2ccc(N)c(C)c2)ccc1N
inactive: [1] 3.4% | [2] 0.9% | [3] -12.8% | [4] -52.9% | [5] -19% | [6] -2.45%

CSc1nc2nc(C)[nH]c2c(=O)[nH]1
inactive: [1] 9.8% | [2] 5.45% | [3] -4.45% | [4] 41% | [5] 9.8% | [6] 7.6%

Cc1cc2c(=O)cc(-c3ccccc3)oc2c(C(=O)O)c1C
inactive: [1] -12.7% | [2] -8.55% | [3] 14.8% | [4] -19.7% | [5] -4.65% | [6] -10.4%

Cc1nn2c(C(=O)O)nnc2s1
inactive: [1] -0.3% | [2] 5.25% | [3] 7.7% | [4] -21.8% | [5] -16.6% | [6] -13.8%

CCC(=O)C12OC3OC(C)(C)OC3C1OC(C)(C)O2 (stereo unspecified)
inactive: [1] 0.25% | [2] 0.75% | [3] -15.2% | [4] 25.1% | [5] -1.9% | [6] 4.7%

Cn1c(=O)c2[nH]c(/N=N/N3CCN(CCO)CC3)nc2n(C)c1=O
inactive: [1] 20.1% | [2] -14.8% | [3] 6.95% | [4] -34% | [5] -45.6% | [6] 9.35%

CC1(C)Cc2oc(=Nc3ccccc3)n(-c3ccccc3)c(=O)c2C1
inactive: [1] 9.95% | [2] 2.15% | [3] 1.9% | [4] -13.2% | [5] 4.6% | [6] 0.15%

Nc1nc(N)c(-c2ccccc2)c(C(=O)Nc2ccc(Cl)c(Cl)c2)n1
inactive: [1] -27.9% | [2] -34.4% | [3] 4.1% | [4] 5.6% | [5] -23.1% | [6] -16.4%

CC(=O)N(C(C)=O)c1ccc2c(c1)Cc1ccccc1-2
inactive: [1] 14.9% | [2] -12.9% | [3] 17.4% | [4] 3.85% | [5] 35.3% | [6] 15.1%

CN(Cc1cnc2nc(N)nc(N)c2n1)c1ccc(C(=O)NC(CCC(=O)OC(C)(C)C)C(=O)O)cc1 (stereo unspecified)
inactive: [1] 13.7% | [2] 32.4% | [3] 4.5% | [4] -20.1% | [5] -2.55% | [6] -1.2%

Cc1cc2nc(CCC(=O)O)c(=O)[nH]c2cc1C
inactive: [1] -22.4% | [2] -24.6% | [3] -4.05% | [4] 13.8% | [5] -24% | [6] -28.8%

CCCN(CCC)C(=O)c1c(Cl)c2cccnc2n2c(C)cnc12
inactive: [1] 5.35% | [2] 19.7% | [3] 26.6% | [4] 18.7% | [5] 15.1% | [6] 31.3%

CSC(C(O)C(O)C(O)C(O)CO)n1cnc2c(=S)nc[nH]c21 (stereo unspecified)
inactive: [1] 1.1% | [2] 5.7% | [3] 5.75% | [4] 19.6% | [5] 11.3% | [6] 9%

COC(=O)C1CCCN1C(=O)c1ccccc1 (stereo unspecified)
inactive: [1] 3.6% | [2] -0.4% | [3] -16.2% | [4] -36.8% | [5] -5% | [6] 11.6%

O=c1nc(Nc2ccccc2)ccn1C1OC(CO)C(O)C1O (stereo unspecified)
inactive: [1] -7.95% | [2] 0.25% | [3] 0.2% | [4] 12% | [5] 7.55% | [6] 5.85%

CSc1ccc(N=Cc2ccccc2O)cc1
inactive: [1] 11.2% | [2] -40% | [3] 22.2% | [4] 15.1% | [5] 8.85% | [6] 19.4%
